An excerpt weighted towards active compounds, which were near 11% of everything screened.
NIH3T3 tox: cytotoxic compounds in NIH 3T3 cells. NIH 3T3 viability, CellTiter-Glo ATP luminescence, 48-72 h. Potency, µM (top dose mostly 96.7 µM), without a hit: top-dose activity change, negative = cytotoxicity, hits mostly inhibitors. actives 4.3% (n = 94,000). AID 1345082; active = well fitted curve in the direction sought with a large enough effect; inconclusive = small, poorly fitted or top-dose-only effect, or another doubt; inactive = no such curve, though single readings can be large; an effect the other way counts as inactive or inconclusive; also: % is scaled to controls: 0 for no effect and ±100 for the full control effect; nearly all actives have a fitted effect of over 55% in size
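Cells were seeded at 400 per well, treated with pin-transferred compound, and kept 48 or 72 hr at 37 °C before CellTiter-Glo addition and luminescence imaging of cellular ATP.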
HEK cytotox: kills HEK 293 cells. HEK 293 viability, ATP luminescence (CellTiter-Glo), 48-72 h. AID 1345083. actives 6.6% (n = 94,000). Potency, µM (doses to about 115 µM), for inactives: top-dose activity change, negative = cytotoxicity, hits mostly inhibitors; active = well fitted curve in the direction sought with a large enough effect; inconclusive = small, poorly fitted or top-dose-only effect, or another doubt; inactive = no such curve, though single readings can be large; an effect the other way counts as inactive or inconclusive; also: % is scaled to controls: 0 for no effect and ±100 for the full control effect; nearly all actives have a fitted effect of over 60% in size
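ATP-coupled CellTiter-Glo luminescence served as viability read-out, recorded 10 min after reagent addition at room temperature. HEK 293 cells, 250 cells/well, had been incubated with pintool-transferred compound for 48 or 72 hr at 37 degree Celsius.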
FLuc inh: blocks purified firefly luciferase enzyme activity; P08659; purified P. pyralis luciferase, luminescence, biochemical; Potency, µM (doses to about 115 µM), hits mostly inhibitors; actives 2.5% (n = 76,000); active = well fitted curve in the direction sought with a large enough effect; inconclusive = small, poorly fitted or top-dose-only effect, or another doubt; inactive = no such curve, though single readings can be large; an effect the other way counts as inactive or inconclusive; also: % is scaled to controls: 0 for no effect and ±100 for the full control effect; nearly all actives have a fitted effect of over 65% in size
Target sequence (P08659 whole entry, looked up): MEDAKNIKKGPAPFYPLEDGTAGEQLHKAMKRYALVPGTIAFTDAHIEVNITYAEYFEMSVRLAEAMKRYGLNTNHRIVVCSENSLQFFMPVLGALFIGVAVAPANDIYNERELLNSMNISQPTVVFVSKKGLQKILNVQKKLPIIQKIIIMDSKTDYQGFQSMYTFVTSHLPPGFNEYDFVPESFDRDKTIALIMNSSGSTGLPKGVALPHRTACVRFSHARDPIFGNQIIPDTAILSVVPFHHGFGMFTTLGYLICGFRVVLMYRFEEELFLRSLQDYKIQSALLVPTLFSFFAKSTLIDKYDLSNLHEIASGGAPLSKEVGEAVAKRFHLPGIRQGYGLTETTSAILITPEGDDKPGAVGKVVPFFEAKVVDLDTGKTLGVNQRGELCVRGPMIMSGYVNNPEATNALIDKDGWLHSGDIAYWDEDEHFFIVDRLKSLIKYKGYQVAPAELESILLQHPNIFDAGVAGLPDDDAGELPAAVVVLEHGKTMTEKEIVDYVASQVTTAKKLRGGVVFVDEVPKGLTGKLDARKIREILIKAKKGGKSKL
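Cell-free enzyme assay, 10nM P. pyralis luciferase, luciferin and ATP each at 10uM. Inhibition profiled over a 6-point titration, read as luminescence.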
NPR1 antag: blocks ANP-stimulated signaling of human Npr1 receptor; P16066; HEK293 hNpr1 GloSensor cGMP, ANP-stimulated luminescence; Potency, µM (doses to about 46.3 µM), inactives show at the top dose activity change, negative = inhibition, hits mostly inhibitors; actives 1.6% (n = 76,000); also: % is scaled to controls: 0 for no effect and ±100 for the full control effect; nearly all actives have a fitted effect of over 60% in size
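HEK293 cells stably expressing human Npr1 and cGMP GloSensor pGS-40F, loaded 2 h with 2% GloSensor reagent, given compound 30 min at room temperature. Luminescence read before and 20 min after 0.1 nM hNppA.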
Npr1 antag conf: confirmation of human Npr1 natriuretic peptide receptor antagonists. shares compounds with NPR1 antag. HEK293 hNpr1 cGMP GloSensor luminescence, ANP-stimulated. Potency, µM (doses to about 57.6 µM), for inactives: top-dose activity change, negative = inhibition, usual class: inhibitors. actives 76% (n = 1,400); also: nearly all actives have a fitted effect of over 70% in size
Npr2 selectivity: antagonizes human Npr2, subtype selectivity check. shares compounds with NPR1 antag. HEK293 hNpr2 GloSensor cGMP luminescence, CNP-stimulated. Potency, µM (doses to about 57.6 µM), for the others: at the top dose activity change, negative = inhibition, hits mostly inhibitors. actives 67% (n = 1,400). AID 1347046; also: nearly all actives have a fitted effect of over 70% in size
FLuc inh counter: counter-screen for Npr1 antagonists: firefly luciferase inhibitors | Potency, µM (series often up to 57.6 µM), inactives show top-dose activity change, negative = inhibition, most hits filed as inhibitors | purified FLuc enzyme, luminescence, Km substrate | shares compounds with NPR1 antag | actives 0.7% (n = 1,400); active = well fitted curve in the direction sought with a large enough effect; inconclusive = small, poorly fitted or top-dose-only effect, or another doubt; inactive = no such curve, though single readings can be large; an effect the other way counts as inactive or inconclusive; also: 0% is about no effect
GloSensor cGMP: reduces cGMP signal in GloSensor control cells. shares compounds with NPR1 antag. HEK293 GloSensor cGMP, SNP-stimulated, luminescence. Potency, µM (doses to about 57.6 µM), inactives show at the highest dose activity change, negative = inhibition, actives largely listed as inhibitors. actives 69% (n = 1,400); also: % is scaled to controls: 0 for no effect and ±100 for the full control effect; nearly all actives have a fitted effect of over 70% in size
An asterisk follows results filed as active; i = inactive; ? = inconclusive; . = no result shown; [ ] = dose if it differs, or a comment. Unless noted, calls follow the shape of the full dose curve. Potency is read from the fitted curve at half-maximal effect.

SMILES | NIH3T3 tox | HEK cytotox | FLuc inh | NPR1 antag | Npr1 antag conf | Npr2 selectivity | FLuc inh counter | GloSensor cGMP
O=S(=O)(c1ccc2c(c1)CCC2)N1CCCC1c1nncn1-c1ccccc1 (stereo unspecified) | -27% | -10% | . | . | . | . | . | .
O=C1CC(c2ccccc2)N(C(=O)CNS(=O)(=O)c2ccc3c(c2)CCC3)CCCCCN1 (stereo unspecified) | -27% | ? | i | 1% | . | . | . | .
CCn1c2c(c(=O)n1-c1ccccc1)CCN(C(=O)c1ccc(Oc3ccccc3)cc1)C2 | ? | ? | i | 8.9µM* | 8.6µM* | 11µM* | 0% | 7.7µM*
CCn1nccc1C(=O)N1CCC(CCOc2ccc(F)cc2)C1 (stereo unspecified) | ? | 35µM* | i | 13µM* | 22µM* | 24µM* | -3% | 24µM*
COCCN1CCC2(CCC1=O)CCN(C(=O)Nc1cccc(Br)c1)CC2 | -19% | 3% | i | -2% | . | . | . | .
FC(F)(F)c1cccc(CCC2CCCN(Cc3cccnc3)C2)c1 (stereo unspecified) | -29% | ? | i | 0% | . | . | . | .
CC1=NS(=O)(=O)N(C)C=C1C(=O)OCc1noc(-c2ccccc2C)n1 | ? | ? | i | 10µM* | 11µM* | 17µM* | -11% | 11µM*
COc1ccc(C(=O)N2CCC3(CC2)N=C(c2ccc(Cl)cc2)NO3)cc1F | -26% | ? | i | 10µM* | 19µM* | 19µM* | -5% | 22µM*
O=C(NCCc1cnc[nH]1)c1nc(-c2ccccc2)cc2[nH]ccc12 | ? | ? | i | -13%[70.6 µM] | . | . | . | .
Cc1cccc(NC(=O)Cn2c(N3CCN(c4ccccc4)CC3)nc(C)cc2=O)c1 | ? | ? | i | 6% | . | . | . | .
O=C1N[C@H](CC(=O)N2CCN(c3ccc(C(F)(F)F)cn3)CC2)C(=O)Nc2ccccc21 | -15% | ? | i | ? | ? | ? | -1% | ?
COCCN1Cc2ccc(NCc3ccccc3)nc2C(C)(C(=O)N(C)CCOC)C1 (stereo unspecified) | ? | ? | i | 2%[70.6 µM] | . | . | . | .
CCOc1ccc2c(n1)CCN(C(=O)Cc1ccc(C)cc1)C2 | ? | ? | i | -1% | . | . | . | .
CS(=O)(=O)N[C@H]1CCN2C(=O)c3cc(-c4cccc(C(F)(F)F)c4)ccc3NC(=O)[C@@H]2C1 | -4% | 5% | i | 0% | . | . | . | .
Cc1nnnn1CC(=O)Nc1nn(Cc2ccccc2)c2cccc(OC(C)C)c12 | -32% | -26% | i | 0% | . | . | . | .
Cc1ncsc1CN1CCC2(CC1)CN(Cc1ccccc1)CC2CO (stereo unspecified) | ? | ? | i | -11% | . | . | . | .
COCC(=O)N[C@H]1C[C@@H](Cc2cc(CN(C)Cc3ccccc3)on2)C1(C)C | ? | ? | i | -18%[70.6 µM] | . | . | . | .
C[S+](=O)([O-])N1CCN(CCCn2nc3n(c2=O)CCCC3)CC1 | -7%[138 µM] | i | . | . | . | . | . | .
CN(C)c1ccc(C(=O)N2CCC3(CC2)N=C(c2ccc(Br)cc2)NO3)cc1 | -17% | ? | i | 11µM* | 19µM* | 22µM* | 0% | 15µM*
O=C(Cn1cccc1-c1nc(-c2ccccc2)no1)Nc1ccc2c(c1)OCCO2 | i | ? | i | -14% | . | . | . | .
CCOC1CCOC2(CCN(C(=O)c3cccn3C)CC2)C1 (stereo unspecified) | 2% | i | . | . | . | . | . | .
COc1ccc2c(c1)CN(CC1CCCCC1)CC[C@H]1COC(=O)N21 | -12%[174 µM] | ? | i | 5%[70.6 µM] | . | . | . | .
CCN(Cc1ccncc1)C(=O)CC(c1ccccc1)c1ccc2c(c1)OCO2 (stereo unspecified) | -23% | ? | i | ? | ? | 14µM* | 5% | 5%
CCOC(=O)C1CCN(C(=O)c2ccc3nnc(-c4ccccc4OC)n3c2)CC1 | -5% | 4% | . | . | . | . | . | .
O=C1COc2ccc(N3CCCC3)nc2CN1Cc1ccc(C(F)(F)F)cc1 | ? | 79µM* | i | ? | 40µM* | ? | 0%[86.2 µM] | ?
SMILES | NIH3T3 tox | HEK cytotox | FLuc inh | NPR1 antag | Npr1 antag conf | Npr2 selectivity | FLuc inh counter | GloSensor cGMP
Cc1ccc2c(c1)nc1n2[C@@H](CNS(=O)(=O)Cc2ccccc2)COC1 | ? | ? | i | 22µM* | 35µM* | 35µM* | -1%[86.2 µM] | 28µM*
O=C(NCCc1ccc(Cl)cc1)c1nc(-c2ccsc2)c2ccccn12 | -20% | -10% | i | 14% | . | . | . | .
COCCCn1c(=O)c(C(=O)N2CCN(C(=O)Cc3cccc(Cl)c3)CC2)nc2cccnc21 | -18% | 3% | . | . | . | . | . | .
COc1ccc(CN2CCCn3nc(C)c(-c4ccccc4Oc4ccccc4)c32)cc1O | 11µM* | 20µM* | i | 2.5µM* | 22µM* | 22µM* | 3% | 4.8µM*
CCc1ccc(CNC(=O)c2cc3n(n2)CC(c2ccc4c(c2)OCO4)OC3)cc1 (stereo unspecified) | ? | ? | i | -28% | ? | -20% | -7% | ?
Cc1ccc(CN2C[C@@H](CO)[C@H](c3nc(-c4ccncc4)no3)C2)cc1 | ? | ? | i | 11µM* | 24µM* | 24µM* | -7% | 24µM*
O=C(NC1CCN(CCn2nc3n(c2=O)CCCC3)C1)c1cccnc1 (stereo unspecified) | -13%[138 µM] | -1%[172 µM] | . | . | . | . | . | .
Cc1ccc(CNC(=O)N2CCC(Oc3ccc(-c4noc(C)n4)cc3)C2)cc1 (stereo unspecified) | ? | ? | i | 20µM* | ? | -28% | -17% | -18%

High-throughput results: PubChem, National Center for Advancing Translational Sciences (NCATS)
